Measurements reported in PubChem BioAssay.
A number with no mark means an inactive call. How the calls were made is not given here.

Each molecule was assayed against Pantothenate synthetase (Mycobacterium tuberculosis (strain ATCC 25618 / H37Rv)) (UniProt P9WIL5) (assay: Recombinant Mtb pantothenate synthetase (PanC) inhibitors, coupled enzyme, confirmatory (AID 375;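 further: 0% = full reaction with vehicle and 100% = no enzyme background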)). Settings: coupled enzyme assay; at 10 µM, stronger effect = higher value.
Chain of Pantothenate synthetase (Mycobacterium tuberculosis (strain ATCC 25618 / H37Rv)) (P9WIL5 whole entry, looked up): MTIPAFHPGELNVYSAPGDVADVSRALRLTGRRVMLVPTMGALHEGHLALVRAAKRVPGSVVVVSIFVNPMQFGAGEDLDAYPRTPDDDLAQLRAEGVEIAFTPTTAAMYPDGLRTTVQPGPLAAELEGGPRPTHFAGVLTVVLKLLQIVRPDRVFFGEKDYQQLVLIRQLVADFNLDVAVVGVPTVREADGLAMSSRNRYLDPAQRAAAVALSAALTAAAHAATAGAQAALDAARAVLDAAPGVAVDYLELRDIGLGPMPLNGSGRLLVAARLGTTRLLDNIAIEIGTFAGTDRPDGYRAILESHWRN

SMILES | inhibition
COCCN(C(=O)c1csnn1)C(C(=O)NC1CCCCC1)c1cccs1 (stereo not given) | 2%
O=C(c1noc2c1CCc1ccccc1-2)N1CCOCC1 | 0%
Cc1nnc2n(Cc3ccccc3)c(=O)c3c4c(sc3n12)COC(C(C)C)C4 (stereo not given) | 0%
c1ccc(Oc2ccc(-n3cnnn3)cc2)cc1 | 3%
Fc1ccc(-c2ccc(-c3nn4c(-c5ccco5)nnc4s3)o2)cc1 | 14%
O=S(=O)(Nc1ccc2c(c1)OCO2)c1ccc(Br)s1 | 0%
CCOC(=O)Nc1ccc2c(c1)N(C(=O)CCN1CCOCC1)c1ccccc1S2 | 3%
CCOC(=O)c1ccccc1NC(=O)CSc1nccn1C | 0%
CCN(CC)CCCNC(=O)c1nn(-c2ccc(OC)cc2OC)c(=O)c2ccccc12 | 0%
O=C(CCNS(=O)(=O)c1cccc2nsnc12)NCc1cccs1 | 1%
O=C(CCN1C(=O)C2C3C=CC(C3)C2C1=O)NCCc1ccccc1Cl (stereo not given) | 0%
Cc1nn(-c2ccc(F)cc2)c2sc(C(=O)N3CCCCCC3)cc12 | 0%
CCOC(=O)Cn1nnnc1CN(Cc1ccc(OC)cc1)Cc1cc2cc(C)ccc2[nH]c1=O | 1%
COC(=O)Nc1sc2c(c1C(N)=O)CCCCCC2 | 2%
CC1=C(C#N)C(=O)NC(C)(C)C1 | 0%
COc1ccc(CNCC(=O)Nc2cc(C)nn2-c2nc(C)cc(C)n2)cc1OC | 0%
COc1cccc(NC(=O)C2C3C=CC4(O3)C2C(=O)N(C(C)C)C4C(=O)NC2CCCCC2C)c1 (stereo not given) | 2%
Cn1cc(CC(=O)Nc2cccc(C#N)c2)c2ccccc21 | 6%
Cc1nnc(SCC(=O)N2CCN(S(=O)(=O)c3ccccc3)CC2)[nH]c1=O | 0%
COc1cccc(OC)c1OCCNCCO | 2%

SMILES | inhibition
COC(=O)Cc1cc(=O)n(-c2ccccc2)[nH]1 | 0%
Cc1csc(SCCn2c(N3CCCC3)nc3c2c(=O)[nH]c(=O)n3C)n1 | 0%
Cc1cc(=O)oc2c1ccc1oc(/C(=N/O)c3ccccc3)c(C)c12 | 0%
COc1ccc(NC(=O)CN2CCN(CC(=O)Nc3cc(OC)cc(OC)c3)CC2)cc1 | 8%
c1ccc(-c2n[nH]c3ccccc23)cc1 | 0%
c1ccc(-c2nc3ccccc3nc2-c2ccccn2)nc1 | 0%
N[C@@H](Cc1cc(I)c(Oc2ccc(O)c(I)c2)c(I)c1)C(=O)O | 0%
CCn1c(=O)cc(SCC(=O)Nc2ccc3c(c2)OCO3)c2ccccc21 | 0%
CC(O)Cn1cnc2c1c(=O)n(C)c(=O)n2C (stereo not given) | 2%
COc1cccc(NC(=O)N(Cc2ccco2)C(C)c2cccs2)c1 (stereo not given) | 2%
c1ccc(-n2cnc3cc(NCc4ccccn4)ccc32)cc1 | 0%
NC(=O)C(Cc1ccccc1)NS(=O)(=O)c1ccc(N2CCCC2=O)cc1 (stereo not given) | 0%
CCCCOc1cc(=O)[nH]c(=O)[nH]1 | 4%
O=C(Nc1ccccc1C(=O)NCCCn1ccnc1)c1ccccc1 | 3%
CCOc1nc(-c2ccccc2)ccc1-c1noc(-c2ccc(OC)c(OC)c2)n1 | 4%
COc1ccccc1NC(=O)NC1(C(=O)N2CCC(O)CC2)CCCCC1 | 0%
COC(=O)C1=C(C)Nc2ncnn2C1c1ccc(C)o1 (stereo not given) | 0%
Cn1c(=O)c2c3c(sc2n2c(SCc4ccccc4)nnc12)CCCC3 | 0%
CCOC(=O)c1[nH]c2ccc(F)cc2c1NC(=O)C(C)N1CCc2cc(OC)c(OC)cc2C1 (stereo not given) | 3%
COc1ccc(C2=NOC(C(=O)NCCCN3CCOCC3)C2)cc1 (stereo not given) | 5%
